# Source: the supplement of paper PMC10849652
# About 7,900 targets were measured; listed, in parts, are those with a hit and a random draw of the rest. About 0.6% of all pairs of compound and target were hits. Values without a mark were called inactive.
# What was measured:
# Experiment in all cases: log2 fold change, soluble protein after heating vs DMSO (PISA); higher = thermal stabilisation; K562 cells, 10 uM, 30 min; active = over 0.2 and 3.5 SD of the protein, either way, in both replicates (recomputed)
# [1] = compound: C#Cc1cccc(Nc2ncnc3cc(OCCOC)c(OCCOC)cc23)c1 [erlotinib]
# Method in brief: (§1)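 Aliquots of K562 cells (2×10^6 cells/mL) treated with 10 μM compound for 30 min were heated for 3 min over 48°C-58°C. After pooling and extraction in PBS with 0.5% NP-40 at 4°C, soluble protein from a 21,000xg, 90 min spin was quantified by TMTpro 16plex LC-MS/MS with channel sums equalised. Thermal stability is expressed against control samples, from duplicates, as a log2 fold change.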
# [2] = compound: C/C(=N\NC(=O)C1=CC(=CC=C1)S(=O)(=O)N2CCOCC2)/C3=C(C=CC(=C3)Cl)O
# Method in brief: as §1
# [3] = compound: C1=CC(=C(C=C1Cl)C2=NC3=NC=CN=C3C(=N2)NC4=CC=NC=C4)F
# Method in brief: as §1
# [4] = compound: C1=CC(=CC=C1C2=NC3=C(N2)C=C(C=C3)C(=O)N)OC4=CC=C(C=C4)Cl
# Method in brief: as §1
# [5] = compound: C1=CC2=C(C=CC(=C2)/C=C\3/C(=O)NC(=NCC4=CC=CS4)S3)N=C1
# Method in brief: as §1
# [6] = compound: C1=CC2=NC=CN=C2C=C1/C=C/3\C(=O)NC(=O)S3
# Method in brief: as §1
# [7] = compound: C1=CC=C(C=C1)C2=NC(=C(N2)C3=CC=NC=C3)C4=CC(=C(C=C4)Cl)O
# Method in brief: as §1
# [8] = compound: C1=CC=C2C(=C1)C3=NNC4=CC=CC(=C43)C2=O
# Method in brief: as §1
# [9] = compound: C1CCN(C1)C(=O)NC2=CC=CC(=C2)NC3=NC=C(C(=N3)NCCC4=CN=CN4)Br
# Method in brief: as §1
# [10] = compound: C1CN(CCC1(CC2=CC=C(C=C2)Cl)N)C3=NC=NC4=C3C=CN4
# Method in brief: as §1
# UniProt O60256, sequence (O60256 whole entry, looked up): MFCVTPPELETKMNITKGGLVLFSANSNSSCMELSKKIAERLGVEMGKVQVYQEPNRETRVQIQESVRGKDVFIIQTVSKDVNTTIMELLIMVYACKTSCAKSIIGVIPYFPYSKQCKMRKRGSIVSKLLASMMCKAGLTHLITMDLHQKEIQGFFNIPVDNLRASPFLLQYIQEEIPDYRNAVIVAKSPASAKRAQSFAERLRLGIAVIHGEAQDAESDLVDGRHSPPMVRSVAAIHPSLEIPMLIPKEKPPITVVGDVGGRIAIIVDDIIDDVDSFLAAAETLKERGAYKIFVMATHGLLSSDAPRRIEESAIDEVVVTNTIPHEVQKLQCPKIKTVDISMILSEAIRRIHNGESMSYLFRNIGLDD
# UniProt Q9NR12, sequence (Q9NR12 whole entry, looked up): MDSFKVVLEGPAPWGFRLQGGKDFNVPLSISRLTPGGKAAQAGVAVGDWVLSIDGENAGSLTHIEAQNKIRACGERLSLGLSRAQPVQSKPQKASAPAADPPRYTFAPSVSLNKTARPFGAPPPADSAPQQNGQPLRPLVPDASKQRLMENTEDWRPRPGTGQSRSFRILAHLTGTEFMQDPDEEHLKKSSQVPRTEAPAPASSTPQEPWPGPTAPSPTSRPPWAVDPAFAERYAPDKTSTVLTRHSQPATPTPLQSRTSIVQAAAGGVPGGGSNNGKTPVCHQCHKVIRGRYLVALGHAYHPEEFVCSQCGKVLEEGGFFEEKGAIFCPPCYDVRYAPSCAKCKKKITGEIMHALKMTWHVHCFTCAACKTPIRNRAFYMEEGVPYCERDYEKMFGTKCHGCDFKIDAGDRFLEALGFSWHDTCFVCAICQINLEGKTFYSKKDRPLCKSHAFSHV
# UniProt Q9Y478, sequence (Q9Y478 whole entry, looked up): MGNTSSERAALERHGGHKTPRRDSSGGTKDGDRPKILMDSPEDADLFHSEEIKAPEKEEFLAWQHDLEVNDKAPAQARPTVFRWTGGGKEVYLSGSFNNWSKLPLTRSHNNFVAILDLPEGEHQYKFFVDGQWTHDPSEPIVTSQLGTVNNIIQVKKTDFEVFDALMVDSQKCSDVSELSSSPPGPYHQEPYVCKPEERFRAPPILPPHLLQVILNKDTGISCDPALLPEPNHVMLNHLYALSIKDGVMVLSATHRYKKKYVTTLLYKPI
# UniProt Q8WWY3, sequence (Q8WWY3 whole entry, looked up): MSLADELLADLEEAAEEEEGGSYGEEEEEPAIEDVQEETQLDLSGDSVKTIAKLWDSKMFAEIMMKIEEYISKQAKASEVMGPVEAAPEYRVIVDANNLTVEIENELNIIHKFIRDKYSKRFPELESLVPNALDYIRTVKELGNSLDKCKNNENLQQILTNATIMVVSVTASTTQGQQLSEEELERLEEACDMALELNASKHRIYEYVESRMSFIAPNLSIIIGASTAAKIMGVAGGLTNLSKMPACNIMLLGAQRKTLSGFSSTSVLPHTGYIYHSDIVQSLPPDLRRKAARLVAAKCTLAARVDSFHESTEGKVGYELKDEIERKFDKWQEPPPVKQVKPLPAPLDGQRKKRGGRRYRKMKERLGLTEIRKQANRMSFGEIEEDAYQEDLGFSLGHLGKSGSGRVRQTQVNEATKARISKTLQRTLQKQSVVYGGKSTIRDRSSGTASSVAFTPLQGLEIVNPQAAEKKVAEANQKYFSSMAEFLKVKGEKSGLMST
# UniProt Q9Y3C6, sequence (Q9Y3C6 whole entry, looked up): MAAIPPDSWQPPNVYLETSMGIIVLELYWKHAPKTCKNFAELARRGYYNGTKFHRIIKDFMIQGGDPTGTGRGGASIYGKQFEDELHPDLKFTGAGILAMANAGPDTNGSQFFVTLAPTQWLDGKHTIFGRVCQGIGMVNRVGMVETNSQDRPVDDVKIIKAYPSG
# UniProt Q10713, sequence (Q10713 whole entry, looked up): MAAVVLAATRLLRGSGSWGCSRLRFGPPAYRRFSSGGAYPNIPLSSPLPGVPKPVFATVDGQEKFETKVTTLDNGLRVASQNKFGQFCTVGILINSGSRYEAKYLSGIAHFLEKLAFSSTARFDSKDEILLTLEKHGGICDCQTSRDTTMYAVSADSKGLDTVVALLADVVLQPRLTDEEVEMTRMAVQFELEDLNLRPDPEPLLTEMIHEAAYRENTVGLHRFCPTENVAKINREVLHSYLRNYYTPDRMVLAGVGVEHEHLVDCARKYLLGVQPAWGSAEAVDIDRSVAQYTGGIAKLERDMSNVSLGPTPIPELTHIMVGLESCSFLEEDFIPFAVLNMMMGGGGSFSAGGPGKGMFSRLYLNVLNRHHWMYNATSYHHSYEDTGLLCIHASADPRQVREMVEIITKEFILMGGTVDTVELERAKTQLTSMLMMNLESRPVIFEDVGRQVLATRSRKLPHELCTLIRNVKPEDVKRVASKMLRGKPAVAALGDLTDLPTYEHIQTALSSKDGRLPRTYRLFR
# UniProt P78356, sequence (P78356 whole entry, looked up): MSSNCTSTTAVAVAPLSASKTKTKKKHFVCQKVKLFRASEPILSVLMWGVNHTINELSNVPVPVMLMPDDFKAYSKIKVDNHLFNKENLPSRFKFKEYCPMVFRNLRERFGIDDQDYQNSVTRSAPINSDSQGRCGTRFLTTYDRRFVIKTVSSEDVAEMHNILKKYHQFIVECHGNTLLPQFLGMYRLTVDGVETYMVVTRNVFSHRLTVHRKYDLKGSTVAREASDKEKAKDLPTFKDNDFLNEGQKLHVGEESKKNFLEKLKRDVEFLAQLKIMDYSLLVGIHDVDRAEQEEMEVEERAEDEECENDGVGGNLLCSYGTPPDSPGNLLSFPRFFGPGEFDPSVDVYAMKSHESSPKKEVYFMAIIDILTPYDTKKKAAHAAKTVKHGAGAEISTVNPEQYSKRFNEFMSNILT
# UniProt P42338, sequence (P42338 whole entry, looked up): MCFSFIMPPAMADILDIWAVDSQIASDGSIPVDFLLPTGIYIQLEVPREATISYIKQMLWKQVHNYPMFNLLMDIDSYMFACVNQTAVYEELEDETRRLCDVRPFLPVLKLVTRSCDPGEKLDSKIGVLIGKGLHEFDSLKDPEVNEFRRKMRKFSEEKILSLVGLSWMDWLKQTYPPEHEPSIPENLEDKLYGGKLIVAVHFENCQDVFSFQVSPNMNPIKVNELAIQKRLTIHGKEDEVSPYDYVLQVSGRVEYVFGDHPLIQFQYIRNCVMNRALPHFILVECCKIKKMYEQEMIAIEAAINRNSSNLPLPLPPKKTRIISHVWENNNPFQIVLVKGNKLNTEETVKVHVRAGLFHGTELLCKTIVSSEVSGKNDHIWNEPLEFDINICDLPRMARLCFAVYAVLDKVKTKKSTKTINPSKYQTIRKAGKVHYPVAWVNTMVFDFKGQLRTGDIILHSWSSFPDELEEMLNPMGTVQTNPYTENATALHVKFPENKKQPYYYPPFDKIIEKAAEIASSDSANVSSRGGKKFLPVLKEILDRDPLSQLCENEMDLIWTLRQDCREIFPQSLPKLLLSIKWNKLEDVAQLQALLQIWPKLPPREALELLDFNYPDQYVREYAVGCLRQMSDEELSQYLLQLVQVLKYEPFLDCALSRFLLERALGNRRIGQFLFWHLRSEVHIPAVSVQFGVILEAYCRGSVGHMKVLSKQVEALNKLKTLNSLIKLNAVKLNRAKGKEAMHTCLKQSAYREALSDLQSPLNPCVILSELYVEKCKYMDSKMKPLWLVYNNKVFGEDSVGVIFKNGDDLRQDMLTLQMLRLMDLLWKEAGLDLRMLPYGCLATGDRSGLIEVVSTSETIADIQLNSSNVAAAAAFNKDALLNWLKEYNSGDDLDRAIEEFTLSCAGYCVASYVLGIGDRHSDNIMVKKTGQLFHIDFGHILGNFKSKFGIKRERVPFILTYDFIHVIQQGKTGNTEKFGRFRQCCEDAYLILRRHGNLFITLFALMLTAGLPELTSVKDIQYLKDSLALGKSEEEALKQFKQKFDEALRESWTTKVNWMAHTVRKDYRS
# UniProt Q9BRP1, sequence (Q9BRP1 whole entry, looked up): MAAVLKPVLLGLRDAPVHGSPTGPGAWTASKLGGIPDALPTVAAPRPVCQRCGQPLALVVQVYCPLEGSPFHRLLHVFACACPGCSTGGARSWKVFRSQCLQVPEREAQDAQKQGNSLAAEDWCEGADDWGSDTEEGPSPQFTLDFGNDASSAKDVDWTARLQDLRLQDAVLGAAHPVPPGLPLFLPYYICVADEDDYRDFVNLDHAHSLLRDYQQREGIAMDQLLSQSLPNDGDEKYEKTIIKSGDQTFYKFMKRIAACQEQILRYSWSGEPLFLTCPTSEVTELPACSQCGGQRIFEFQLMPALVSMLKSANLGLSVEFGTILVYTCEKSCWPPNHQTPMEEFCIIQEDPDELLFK
# UniProt O95394, sequence (O95394 whole entry, looked up): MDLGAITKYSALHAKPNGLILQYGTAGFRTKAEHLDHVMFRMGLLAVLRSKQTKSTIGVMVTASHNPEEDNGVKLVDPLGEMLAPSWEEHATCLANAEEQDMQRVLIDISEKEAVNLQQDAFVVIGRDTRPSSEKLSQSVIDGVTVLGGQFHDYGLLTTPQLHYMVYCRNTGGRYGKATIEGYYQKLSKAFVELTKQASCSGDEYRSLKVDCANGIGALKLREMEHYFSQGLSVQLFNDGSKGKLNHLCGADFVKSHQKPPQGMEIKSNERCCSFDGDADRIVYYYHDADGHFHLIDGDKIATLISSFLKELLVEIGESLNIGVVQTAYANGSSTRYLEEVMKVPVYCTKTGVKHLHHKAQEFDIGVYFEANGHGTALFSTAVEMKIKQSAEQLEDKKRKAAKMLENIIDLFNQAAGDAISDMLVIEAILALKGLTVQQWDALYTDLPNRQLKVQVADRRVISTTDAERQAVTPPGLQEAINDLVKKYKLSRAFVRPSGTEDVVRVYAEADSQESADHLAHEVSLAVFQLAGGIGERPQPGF
# UniProt Q9Y244, sequence (Q9Y244 whole entry, looked up): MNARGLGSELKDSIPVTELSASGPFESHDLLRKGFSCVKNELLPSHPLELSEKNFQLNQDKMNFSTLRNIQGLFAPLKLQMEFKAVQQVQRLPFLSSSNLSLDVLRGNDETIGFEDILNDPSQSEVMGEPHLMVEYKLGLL
# UniProt O60925, sequence (O60925 whole entry, looked up): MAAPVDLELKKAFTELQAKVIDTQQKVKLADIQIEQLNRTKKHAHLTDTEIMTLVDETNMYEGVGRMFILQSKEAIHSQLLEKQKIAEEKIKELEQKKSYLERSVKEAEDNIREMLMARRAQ
Target,log2 fold change [1],log2 fold change [2],log2 fold change [3],log2 fold change [4],log2 fold change [5],log2 fold change [6],log2 fold change [7],log2 fold change [8],log2 fold change [9],log2 fold change [10]
PMPCA (UniProt Q10713),-0.014,0.005,0.064,0.016,0.03,-0.014,0.07,0.065,-0.026,0.011
POLR2B (UniProt P30876),-0.008,-0.014,-0.025,0.024,-0.006,0.047,0.045,0.009,0.068,-0.063
PRPF31 (UniProt Q8WWY3),0.105,0.194,0.05,0,0.217,0,0.027,0.076,-0.067,0.129
PRKACA (UniProt P17612),0.013,0.033,-0.054,-0.016,-0.034,0.042,0.087,-0.025,-0.142,0.047
POMP (UniProt Q9Y244),0.003,-0.018,0.373 (active),0.015,-0.073,0.086,-0.018,0.003,0.061,-0.034
PDCD6 (UniProt O75340),-0.006,0.038,0.066,0.004,0.034,0.02,-0.061,0.029,0.024,-0.048
PSPC1 (UniProt Q8WXF1),-0.024,0.014,-0.036,0.043,-0.008,0.004,-0.101,-0.141,-0.033,-0.061
PHKA1 (UniProt P46020),-0.028,-0.101,-0.051,0.003,0.057,0.024,0.152,-0.095,-0.105,-0.026
PTPA (UniProt Q15257),0.022,0.034,0.069,0.127,-0.01,0.01,0.022,0.029,-0.037,-0.013
PPIL1 (UniProt Q9Y3C6),0.019,-0.009,-0.027,-0.012,0.024,0.061,-0.013,-0.025,-0.007,-0.027
PRKCQ (UniProt Q04759),0.036,0.047,0.024,0.03,0.093,0.012,0.012,-0.008,-0.007,-0.061
PRKACB isoform 2 (UniProt P22694),0.013,0.049,-0.065,0.072,0.007,0.008,-0.034,-0.096,-0.095,0.007
PIK3CB (UniProt P42338),0.07,0.018,0.002,-0.022,0.081,0.09,0.032,0.014,-0.016,0.004
POLR2I (UniProt P36954),-0.058,-0.107,0.108,0.068,-0.073,-0.117,0.079,-0.043,-0.092,0
PBX2 (UniProt P40425),0.111,0.076,0.055,0.007,0.009,-0.039,0.091,-0.098,-0.036,-0.269
PSMD12 (UniProt O00232),-0.064,0,-0.017,-0.003,-0.023,-0.016,0.009,0.066,-0.042,-0.049
PGM3 isoform 4 (UniProt O95394),0.001,0.094,0.045,0.103,0.092,0.001,0.042,0.064,-0.005,-0.053
POLR2K (UniProt P53803),-0.081,0.021,-0.037,0.127,-0.017,0.097,-0.1,-0.105,0.005,0.022
PIP4K2B (UniProt P78356),0.16,-0.022,0.082,-0.083,0.017,0.244,0.104,0.096,0.13,0.037
PRKAR2A (UniProt P13861),-0.002,0.013,-0.024,0.062,0.082,-0.005,-0.021,-0.004,-0.177,-0.486 (active)
PFDN1 (UniProt O60925),-0.018,0.012,0.263,0.07,0.056,0.063,0.137,0.047,-0.091,-0.057
PRPSAP2 (UniProt O60256),0.053,0.033,-0.017,-0.028,-0.06,0.017,-0.006,0.029,-0.02,0.009
PRKAB1 (UniProt Q9Y478),0.043,0.15,0.052,-0.011,-0.06,0.024,0.019,0.026,-0.076,0.068
PDCD2L (UniProt Q9BRP1),-0.051,0.226,0.128,0.03,0.006,-0.03,-0.078,-0.001,-0.071,-0.036
POGLUT1 (UniProt Q8NBL1),0.006,-0.046,-0.041,-0.004,0.055,0.026,0.167,-0.013,-0.007,-0.041
PDLIM7 (UniProt Q9NR12),0.013,0.039,0.1,-0.037,-0.01,0.002,0.073,0.016,-0.01,0.133
PPIL2 (UniProt Q13356),0.061,0.072,0.064,-0.033,0.047,0.004,0.026,0.067,-0.052,-0.079
